Whole data set: some 9,900 sequences, median “r (bound/input frequency ratio)” near 0.7, cut for the highest 2% near 6.5. The sample holds the highest values, similar sequences and a random draw of the others, so the mix is not that of the screen.

The labels stand for the following.
B1: ENSMUSG00000061578.1085|Ksr2|91:95 (ssRNA)
RNA: GGGAGUUCUACAGUCCGACGAUCGCUUCGAUAUCCGCAUGCUAGAUUCUAUCCAGUGGCCAGCAAUACCCAAAAGCAGCCAACCAUGAAAAUAGAGGUUUGUAAUGUACAGAAGGCUGGGGGAGCUUUCAGGGCACACGCCAGUUAUGUACAGAUGUGAAGCUGAGGUCUGAAGGAAAUGGAGGAAGUAGGAAGAUCAGACUGGUUGAAUUAGAAGUCUGUCACUCUAGGUGCUAAGUGACCUUGGACCCAGUCAGUUCUUGGAUUUCUGUUGUAGCCCAGGCUAGCCUCGAACCCUUGAUCCCUCUUGCGGUCGCACUAGUGUGGAAUUCUCGGGUGUCAAGG
B2: ENSMUSG00000058297.28|Spock2|83:87;91:104;113:124;138:144;153:162;168:193 (ssRNA)
RNA: GGGAGUUCUACAGUCCGACGAUCGCUUCGAUAUCCGCAUGCUACCUGGACAACAGCAGGCAACUUAGCAAAUGGAUCCGGAAGUCAGUGCGGAGGACCCUGGCUCCAGUGGGGGAGGACUGGGGACACACGCUACACACAUACACACAUAUGAGAACACACACAUACAUGUGAGAUGUGACACACACAUGUGAGAACACACAUACUGAGAACACACACACACACACACACACACACAUGUGAGUCACCCAAAGGUCCCUAUGUUAUUGAUUUUCAAAUGCACACUUUCACACACAAGGAUACACUCUUGCGGUCGCACUAGUGUGGAAUUCUCGGGUGUCAAGG
B3: ENSMUSG00000058297.27|Spock2 (ssRNA)
RNA: GGGAGUUCUACAGUCCGACGAUCGCUUCGAUAUCCGCAUGCUAAAGAGACCUGGACAACAGCAGGCAACUUAGCAAAUGGAUCCGGAAGUCAGUGCGGAGGACCCUGGCUCCAGUGGGGGAGGACUGGGGAGUGUGGCUUGUGUGUAUGUGUGAUAUGAGAUGUGUGUGUAUGAUGUGAGAUGUGAGUGUGUGAUGUGAGAUGUGUGUAUGUGAGAUGUGUGUGUGUGUGUGUGUGUGUGUGAUGUGAGUCACCCAAAGGUCCCUAUGUUAUUGAUUUUCAAAUGCACACUUUCACACACAAGCUCUUGCGGUCGCACUAGUGUGGAAUUCUCGGGUGUCAAGG
B4: ENSMUSG00000058297.29|Spock2 (ssRNA)
RNA: GGGAGUUCUACAGUCCGACGAUCGCUUCGAUAUCCGCAUGCUACAACAGCAGGCAACUUAGCAAAUGGAUCCGGAAGUCAGUGCGGAGGACCCUGGCUCCAGUGGGGGAGGACUGGGGAGUGUGGCUUGUGUGUAUGUGUGAUAUGAGAUGUGUGUGUAUGAUGUGAGAUGUGAGUGUGUGAUGUGAGAUGUGUGUAUGUGAGAUGUGUGUGUGUGUGUGUGUGUGUGUGAUGUGAGUCACCCAAAGGUCCCUAUGUUAUUGAUUUUCAAAUGCACACUUUCACACACAAGGAUACACUAACACUCUUGCGGUCGCACUAGUGUGGAAUUCUCGGGUGUCAAGG
B5: ENSMUSG00000058297.28|Spock2 (ssRNA)
RNA: GGGAGUUCUACAGUCCGACGAUCGCUUCGAUAUCCGCAUGCUACCUGGACAACAGCAGGCAACUUAGCAAAUGGAUCCGGAAGUCAGUGCGGAGGACCCUGGCUCCAGUGGGGGAGGACUGGGGAGUGUGGCUUGUGUGUAUGUGUGAUAUGAGAUGUGUGUGUAUGAUGUGAGAUGUGAGUGUGUGAUGUGAGAUGUGUGUAUGUGAGAUGUGUGUGUGUGUGUGUGUGUGUGUGAUGUGAGUCACCCAAAGGUCCCUAUGUUAUUGAUUUUCAAAUGCACACUUUCACACACAAGGAUACACUCUUGCGGUCGCACUAGUGUGGAAUUCUCGGGUGUCAAGG

In the experiment the target is TDP-43 (Homo sapiens, UniProt Q13148 1-414). The experiment is described as follows: RNA Bind-n-Seq with designed 260-mer pool; 25 mM Tris-HCl, 150 mM KCl, 3 mM MgCl2, BSA (printed 500 mg/mL), 20 units/mL SUPERase IN; pH not stated; 500 nM RNA pool, 1 h, 4 C; TDP-43 5, 50, 500 nM; high values mean tight binding. The conditions noted are these: protein: recombinant; tags: SBP (GST cleaved off with PreScission; pGEX-GST-SBP). The method in brief: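 Recombinant SBP-tagged TDP-43 at 5, 50 or 500 nM was captured on streptavidin beads, then incubated 1 h at 4 °C with 500 nM of an in vitro-transcribed 260-nt 3′ UTR oligo pool in 25 mM Tris-HCl, 150 mM KCl, 3 mM MgCl2, BSA and SUPERase IN. Bound RNA was washed, eluted with biotin, reverse transcribed, PCR-amplified and sequenced. Binding is R, each oligo's mapped-read-normalized abundance in the bound sample divided by its abundance in input. Duplicates used two independent protein batches.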
TDP-43, sequence (Q13148 whole entry): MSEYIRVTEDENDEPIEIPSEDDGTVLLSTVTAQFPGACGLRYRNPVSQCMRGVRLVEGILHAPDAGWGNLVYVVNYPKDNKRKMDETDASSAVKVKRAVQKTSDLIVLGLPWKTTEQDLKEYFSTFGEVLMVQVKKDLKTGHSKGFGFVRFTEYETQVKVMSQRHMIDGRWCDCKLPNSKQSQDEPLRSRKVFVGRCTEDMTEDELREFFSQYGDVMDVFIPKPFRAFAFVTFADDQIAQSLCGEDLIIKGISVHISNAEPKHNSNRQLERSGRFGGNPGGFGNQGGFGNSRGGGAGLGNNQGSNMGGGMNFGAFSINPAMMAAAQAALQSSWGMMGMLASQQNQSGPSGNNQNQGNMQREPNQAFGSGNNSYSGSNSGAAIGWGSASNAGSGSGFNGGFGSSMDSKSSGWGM
Regarding B1, the binding signal is 0.868 R (bound/input frequency ratio). The value for B2 was 3.52 R (bound/input frequency ratio); that for B3 was 6.12 R (bound/input frequency ratio); that for B4 was 6.82 R (bound/input frequency ratio). In the case of B5 it was 6.8 R (bound/input frequency ratio).
